In PubChem BioAssay AID624330 (Southern Research Specialized Biocontainment Screening …, 2012):
About 2,100 (0.62%) of roughly 340,000 compounds were called active.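 How the source made its calls: active means first-screen hits whose inhibition reached a set limit at any dose in the follow-up dose series; inconclusive means inhibition above the set first-screen limit but never retested; inactive means the rest.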 Not all results are given here. Measured potencies and affinities stand elsewhere.

Each compound was assayed against Rac GTPase-activating protein 1 (Homo sapiens) (UniProt Q9H0H5) (assay: MgcRacGAP GTPase-activating activity inhibitors, confirmation, biochemical, ADP Hunter fluorescence, primary and confirmatory (AID 624330;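 further: fluorescence reports GDP produced by GAP-driven GTP hydrolysis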)). Settings: MgcRacGAP-stimulated Rac1 GTP hydrolysis, at 30 µM, stronger effect = higher value, GST-tagged Rac1 F28L mutant substrate.
Sequence of Rac GTPase-activating protein 1 (Homo sapiens) (Q9H0H5 whole entry, looked up): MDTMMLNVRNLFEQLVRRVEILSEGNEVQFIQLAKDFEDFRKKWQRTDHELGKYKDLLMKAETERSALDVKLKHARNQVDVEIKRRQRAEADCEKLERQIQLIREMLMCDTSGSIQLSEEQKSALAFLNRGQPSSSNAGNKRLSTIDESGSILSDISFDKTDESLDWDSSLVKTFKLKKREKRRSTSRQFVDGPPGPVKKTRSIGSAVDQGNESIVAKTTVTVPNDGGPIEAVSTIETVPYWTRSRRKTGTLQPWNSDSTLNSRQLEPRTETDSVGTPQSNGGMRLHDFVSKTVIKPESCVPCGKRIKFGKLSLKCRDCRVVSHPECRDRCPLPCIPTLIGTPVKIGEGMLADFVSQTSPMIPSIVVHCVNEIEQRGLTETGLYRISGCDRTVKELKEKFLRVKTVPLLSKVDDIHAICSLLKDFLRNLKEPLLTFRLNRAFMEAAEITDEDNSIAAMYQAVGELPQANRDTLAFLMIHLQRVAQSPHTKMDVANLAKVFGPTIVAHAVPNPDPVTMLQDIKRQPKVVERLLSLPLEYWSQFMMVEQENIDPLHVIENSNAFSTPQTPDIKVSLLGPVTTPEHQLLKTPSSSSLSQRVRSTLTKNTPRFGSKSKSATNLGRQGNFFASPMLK

inhibition, inactive:
NS(=O)(=O)c1ccc(CNC(=O)Cc2ccc(S(=O)(=O)N3CCOCC3)s2)cc1 9.4%
C/C(=N\NC(=O)c1c[nH]c2ccccc12)c1ccc2c(c1)OCO2 12.8%
Fc1ccccc1/C=N/N1CCN(Cc2ccccc2Cl)CC1 -7.94%
CCN(CC)S(=O)(=O)c1ccc(NC(=O)c2cccc3c2C(=O)N(CCOC)C3)cc1 8.69%
CN1CCN(C2=C(Cl)C(=O)c3ccccc3C2=O)CC1 12.8%
Cc1ccccc1N1C(=O)C(Cl)=C(N2CCCCCC2)C1=O -5.76%
COC(=O)[C@]1(Cc2ccccc2)N[C@H](CN(C)C(=O)c2ccc(F)cc2)[C@@H]2C(=O)N(C)C(=O)[C@@H]21 1.31%
CCCCC[n+]1cccc2c3ccccc3ccc21 16.4%
Cc1c2ccccc2c(C)c2c1ccc1ccccc12 0.81%
O=C(Nc1cccc2ccccc12)N1CCOCC1 -1.28%
O=C(Cc1cccs1)Nc1nncs1 0.97%
CCOC(=O)N1CCN(C(=O)c2ccc3c(=O)n(CCc4ccccc4)c(=S)[nH]c3c2)CC1 5.18%
Cc1ccc(Cl)cc1N1CCN(C(=O)Cn2ccc3ccccc3c2=O)CC1 4.81%
CCOc1ccc(CCNC(=O)C2CCN(c3nnc(-n4cccc4)s3)CC2)cc1 -0.04%
CCN1CCN(CCCNC(=O)C2CCN(c3nnc(-n4cccc4)s3)CC2)CC1 16.4%
CCOCC(=O)Nc1ccc(-c2cn3cccnc3n2)cc1 1.23%
CCCCn1nc(C(=O)Nc2cc(C(F)(F)F)ccc2N2CCOCC2)ccc1=O 4.58%
O=C(CSc1nnnn1-c1cccc2ccccc12)Nc1ccc(N2CCOCC2)c(Cl)c1 -5.56%
CCOc1ccc(N=Cc2c(O)cc(C)oc2=O)cc1 30%
Cc1cccc(N=Cc2c(O)cc(C)oc2=O)c1 5.21%
CC1Cc2ccccc2N1C(=O)COc1nc2ccccc2nc1N1CCOCC1 (stereo not given) 0.29%
CO/N=C/C=C1/N(C)c2ccccc2C1(C)C 6.44%
CN1/C(=C\C=N\O)C(C)(C)c2ccccc21 15.1%
CN1/C(=C\C=N\NC(=O)c2cccnc2)C(C)(C)c2ccccc21 4.5%
CN1/C(=C\C=Nc2ccc3ccccc3c2)C(C)(C)c2ccccc21 12.2%
CN1/C(=C/C=N/NC(=O)c2ccc([N+](=O)[O-])cc2)C(C)(C)c2ccccc21 2.66%
Cc1ccccc1N=C/C=C1\N(C)c2ccccc2C1(C)C 4.55%
COC(=O)CCCCC(=O)C1C(=O)CC(C)(C)C(C(=O)OC)C1=O (stereo not given) 2.31%
CC1(C2CC(C(F)(F)F)n3nc(C(=O)O)cc3N2)CC1 (stereo not given) 5.89%
O=C(Nc1ccc(C(=O)N2CCCCC2)cc1)c1ccccc1Br 3.41%
COc1ccc(/C=C/C(=O)Oc2ccc(/C=N/NC(=O)c3ccccc3)cc2)cc1OC 3.85%
O=C(CN1CCN(Cc2ccccc2)CC1)N/N=C/c1cccs1 2.1%
N/C(Cc1ccc([N+](=O)[O-])cc1)=N\OC(=O)C(c1ccccc1)c1ccccc1 8.53%
NC(CSCc1ccccc1Cl)C(=O)O (stereo not given) -0.96%
CCc1ccc(OCC(=O)N2CC(C(N)=O)Oc3ccccc32)cc1 (stereo not given) 4.28%
COc1ccc(/C=C(\C#N)c2nc3ccccc3[nH]2)cc1O 18.2%
COc1cc(/C=C(/C#N)c2nc3ccccc3c(=O)[nH]2)ccc1O 19.3%
Cc1ccc2nc(/C(C#N)=C/c3ccccc3C(=O)O)[nH]c2c1 16%
COc1cc(/C=C(\C#N)c2nc3ccccc3[nH]2)cc(Br)c1OCc1ccc(F)cc1 6.53%
COc1cc(/C=C(\C#N)C(=O)c2c(C)[nH]c3ccccc23)cc(OC)c1OC 15.4%
COc1cc(/C=C(\C#N)c2nc3ccccc3[nH]2)cc(Br)c1OCc1ccccc1 6.48%
Cc1cc2nc(/C(C#N)=C/c3ccncc3)[nH]c2cc1C 10.2%
COc1ccc(/C=C(\C#N)C(=O)c2c(C)[nH]c3ccccc23)cc1OC 10.7%
O=C(CCn1cnnn1)NC1CCCN(Cc2ccccc2F)C1 (stereo not given) -0.5%
CN(C)c1ccc(C=NNC(=O)c2cccnc2)cc1 1.95%
CCCCN(C(=O)c1ccc2c(c1)S(=O)(=O)N=C1CCCCCN12)c1c(N)n(CCCC)c(=O)[nH]c1=O -0.05%
CC1C(=O)Nc2ccc(S(=O)(=O)NCc3ccc(Cl)cc3)cc2NC1=O (stereo not given) 7.58%
Cc1ccc(F)cc1NC(=O)CCOc1ccccc1 -2.1%
CCCc1cc(=O)n2nc(N3CCC(C(=O)NCc4ccco4)CC3)sc2n1 4.69%
COc1cc2c(cc1NC(=O)c1ccncc1)oc1ccccc12 14.9%
C=Cn1cc(CNC[C@H]2O[C@@H](n3ccc(N)nc3=O)[C@H](O)[C@@H]2O)c(C)n1 0.77%
COc1ccc(CCNS(=O)(=O)c2ccc(-n3cnnn3)cc2)cc1OC 4.09%
O=C(Nc1nc2ccccc2[nH]1)Nc1ccccc1F -2.47%
CCCc1ccc2oc(C(=O)N3CCCC3)c(C)c2c1 3.8%
O=C(NC1CCN(S(=O)(=O)c2ccc(F)cc2)CC1)c1cccc(F)c1 4.4%
Cc1cc2nc3ccc(N(C)C)cc3nc2cc1N 18.1%
Cc1ccc(-n2nc3cc(C)c(N)cc3n2)cc1 8.27%
CS(=O)(=O)N1CCN(c2ccccc2NC(=O)c2ccc(Cl)cc2)CC1 13.8%
O=[N+]([O-])c1c(Nc2ccccc2O)cc(Cl)c2nonc12 16.1%
O=[N+]([O-])c1ccc(Nc2ccccc2O)c2nonc12 19.7%
O=[N+]([O-])c1ccc2nonc2c1Nc1ccccc1 5.91%
CC(=O)c1ccc(Nc2ccc([N+](=O)[O-])c3nonc23)cc1 4.9%
O=[N+]([O-])c1c(Nc2ccc(O)cc2)cc(Cl)c2nonc12 16.8%
CN(C)c1cc(Nc2ccc(O)cc2)c([N+](=O)[O-])c2nonc12 13.9%
Cn1c(/N=C/c2ccccc2[N+](=O)[O-])nc2ccccc21 2.88%
CC(=O)N1CCC(N(CCN2CCOCC2)C(=S)Nc2cc(C)cc(C)c2)CC1 9.32%
Cc1ccc2cc(CN(CC(C)C)S(=O)(=O)c3cccc4nonc34)c(=O)[nH]c2c1 9.22%
CC(/C=C/C=C/c1ccccc1)=N/NC(=O)C(O)c1ccccc1 (stereo not given) 13.5%
C=COCCCNc1ncnc2sc(-c3ccccc3)cc12 23.7%
OCCOCCNc1ncnc2sc(-c3ccccc3)cc12 23%
O=C(NCCCN1CCCC1)c1ccc2c(c1)N(Cc1ccc(F)cc1)C(=O)c1ccccc1S2=O (stereo not given) 6.31%
CSc1n[nH]c(NCc2ccc(C)cc2)n1 -0.45%
Nc1nc(N)c2[nH]c(-c3ccccc3)nc2n1 6.78%
CC(C)(C)c1nc(N)nc(=O)[nH]1 4.68%
COc1cc(O)c2c(c1)COC2=O 4.96%
C=CCc1cc(OC)ccc1OCCON1C(=O)CCC1=O 8.6%
CN(C)c1cccc(C(=O)OCC(=O)NC(=O)NCc2ccccc2)c1 -0.47%
CCOC(=O)c1cnc(Nc2ccccc2)nc1C(F)(F)F 1.7%
Cc1c(N=Cc2ccc(-c3ccc(Cl)cc3)o2)c(=O)n(-c2ccccc2)n1C 3.54%
O=C(Cc1cccc(C(F)(F)F)c1)OCN1C(=O)c2ccccc2C1=O 4.25%
CCCCCC(=O)Nc1cc(S(=O)(=O)N2CCCCC2)ccc1N1CCCCC1 9.51%
CCS(=O)(=O)c1ccc(O)c(NC(=O)CCCC(=O)O)c1 13.8%
Cc1ccc(-c2nc(CS(=O)(=O)CC(=O)NCc3cccc(F)c3)c(C)o2)cc1 7.24%
CC#C[C@@H](CC)c1ccc2ccn(C)c2c1 9.11%
O=C1c2cc(CO)cc(O)c2C(=O)c2c(O[C@@H]3OC(CO)[C@@H](O)[C@@H](O)[C@@H]3O)cccc21 (stereo not given in full) 7.99%
O=C1c2c(O)cccc2C(C2OC(CO)[C@@H](O)[C@H](O)[C@H]2O)c2cc(CO)cc(O)c21 (stereo not given in full) 11.8%
Cc1ccc2c(C(=O)N3CCN(c4ccccc4)CC3)cc(-c3cccnc3)nc2c1C 6.48%
COC(=O)CC1SC(=O)NC1=Nc1ccc(C)cc1 (stereo not given) 8.37%
COC(=O)CC1SC(=O)NC1=Nc1ccc(OC)cc1 (stereo not given) 6.86%
Cc1cc(Nc2ccccc2Cl)n2nnnc2n1 2.54%
COC(=O)CSc1nc(N)c2c3c(sc2n1)C(c1ccccc1)SC(c1ccccc1)C3 (stereo not given) 6.76%
O=C1C(=O)c2ccc(-c3ccccc3)cc2-c2ccccc21 7.95%
O=C1C(=C(O)c2ccccc2)C(=O)c2ccccc21 8.92%
COc1ccc(N(CC(=O)Nc2ccccc2F)S(=O)(=O)c2ccc(OC)c(OC)c2)cc1 -10.3%
COc1ccc(C(=O)Nc2cccc3nc(C)ccc23)cc1OC 12.2%
